Experimental data: the supplement of paper PMC6089552
Out of some 3,200 compounds screened, about 300 (9.4%) showed activity. For the sample, actives were picked, then their nearest neighbours and some compounds at random.

Tested on: A673/TR/shEF
Test: cell viability (LOESS-normalised, relative to median of negative controls) (log2 ratio); higher = more viable cells (less compound effect), active = hit call of the paper (over 3 MAD below the median)
Conditions: treatment time: 72 h
Summary of the method: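 Doxycycline, present or absent from 24 h before compounds, was used to induce EWS-FLI1 shRNA knockdown in A673/TR/shEF Ewing sarcoma cells at 1,500 per well in 384-well plates. Cells then received library compounds at two or more concentrations, or DMSO controls, for three days. Viability was measured by CellTiter-Glo luminescence on an Envision reader, and per-plate LOESS correction, division by the negative-control median and log2 transformation followed.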

[1] = 0.25 µM, library screen: screen1, EWS-FLI1 expression: high (no doxycycline)
[2] = 0.25 µM, library screen: screen1, EWS-FLI1 expression: low (doxycycline-induced shRNA knockdown)
[3] = 2.5 µM, library screen: screen1, EWS-FLI1 expression: high (no doxycycline)
[4] = 2.5 µM, library screen: screen1, EWS-FLI1 expression: low (doxycycline-induced shRNA knockdown)
[5] = 0.103 µM, library screen: screen3, EWS-FLI1 expression: high (no doxycycline)
[6] = 0.103 µM, library screen: screen3, EWS-FLI1 expression: low (doxycycline-induced shRNA knockdown)
[7] = 0.308 µM, library screen: screen3, EWS-FLI1 expression: high (no doxycycline)
[8] = 0.308 µM, library screen: screen3, EWS-FLI1 expression: low (doxycycline-induced shRNA knockdown)
[9] = 0.926 µM, library screen: screen3, EWS-FLI1 expression: high (no doxycycline)
[10] = 0.926 µM, library screen: screen3, EWS-FLI1 expression: low (doxycycline-induced shRNA knockdown)
[11] = 2.8 µM, library screen: screen3, EWS-FLI1 expression: high (no doxycycline)
[12] = 2.8 µM, library screen: screen3, EWS-FLI1 expression: low (doxycycline-induced shRNA knockdown)
[13] = 8.3 µM, library screen: screen3, EWS-FLI1 expression: high (no doxycycline)
[14] = 8.3 µM, library screen: screen3, EWS-FLI1 expression: low (doxycycline-induced shRNA knockdown)
[15] = 25 µM, library screen: screen3, EWS-FLI1 expression: high (no doxycycline)
[16] = 25 µM, library screen: screen3, EWS-FLI1 expression: low (doxycycline-induced shRNA knockdown)
[17] = 0.25 µM, library screen: screen2, EWS-FLI1 expression: high (no doxycycline)
[18] = 0.25 µM, library screen: screen2, EWS-FLI1 expression: low (doxycycline-induced shRNA knockdown)
[19] = 2.5 µM, library screen: screen2, EWS-FLI1 expression: high (no doxycycline)
[20] = 2.5 µM, library screen: screen2, EWS-FLI1 expression: low (doxycycline-induced shRNA knockdown)
[21] = 0.025 µM, library screen: screen1, EWS-FLI1 expression: high (no doxycycline)
[22] = 0.025 µM, library screen: screen1, EWS-FLI1 expression: low (doxycycline-induced shRNA knockdown)
[23] = 25 µM, library screen: screen1, EWS-FLI1 expression: high (no doxycycline)
[24] = 25 µM, library screen: screen1, EWS-FLI1 expression: low (doxycycline-induced shRNA knockdown)

Measured: cell viability (log2)

CC(=O)Nc1ccc2c(c1)C1C=CCC1C(c1ccc(Cl)cc1Cl)N2 (stereo not given)
inactive: [1] 0.141 | [2] 0.199 | [3] 0.113 | [4] 0.349

CCOC(=O)c1c(C)cc(O)c(C)c1O
inactive: [1] 0.117 | [2] 0.0649 | [3] 0.0865 | [4] 0.119

CS(=O)(=O)c1ccc2nc(NC(=O)c3cccc(Cl)c3)sc2c1
inactive: [2] 0.0657 | [3] 0.0503 | [4] 0.0275
active: [1] -0.0938

CS(=O)(=O)c1ccc(C(=O)Nc2ccc(Cl)c(-c3ccccn3)c2)c(Cl)c1
inactive: [5] 0.0228 | [6] 0.046 | [7] 0.0359 | [8] 0.0158 | [9] 0.0316 | [10] 0.0515 | [11] 0.0335 | [12] 0.0126 | [13] 0.0254 | [14] 0.0522 | [15] 0.025 | [16] 0.0484

COC(=O)C[C@H]1C(C)(C)C(=O)[C@@H]2C[C@@]3(O)C4=CC(=O)O[C@@H](c5ccoc5)[C@]4(C)CCC3[C@@]1(C)C2=O (stereo not given in full)
inactive: [1] 0.0813 | [2] 0.00839 | [3] 0.172 | [4] 0.118

COc1ccccc1C1NC(=S)NC(C)=C1C(=O)Nc1ccccc1Cl (stereo not given)
inactive: [1] 0.153 | [2] 0.0944 | [3] 0.107 | [4] 0.0425

Cc1cc(=O)c2c(O)cc(O)c(C)c2o1
inactive: [1] 0.111 | [2] 0.0695 | [3] 0.0905 | [4] 0.0937

COc1ccc(-c2nc3ccc(C4=NNC(=O)CC4C)cc3[nH]2)cc1 (stereo not given)
inactive: [5] -0.0122 | [6] 0.0487 | [7] -0.0245 | [8] -0.0302 | [9] -0.00296 | [10] -0.0241 | [11] 0.0147 | [12] -0.00868 | [13] -0.0247 | [14] 0.0168 | [15] -0.172 | [16] -0.00571

O=C(/C=C/c1ccccc1)c1c(O)cc(O)cc1O
inactive: [1] 0.0431 | [2] 0.0419 | [3] 0.0216 | [4] -0.0857

O=C(C=Cc1ccccc1)c1ccccc1O
inactive: [1] 0.0713 | [2] 0.0789 | [3] 0.0334 | [4] 0.11

O=C(/C=C/c1cccc(S(=O)(=O)Nc2ccccc2)c1)NO
inactive: [5] 0.0161 | [6] 0.0578 | [7] 0.00773 | [8] 0.0247 | [9] -0.074 | [10] -0.000337
active: [11] -0.399 | [12] -0.113 | [13] -1.47 | [14] -0.52 | [15] -4.33 | [16] -2.11

O=S(=O)(c1ccc(Br)c2ccccc12)n1ccnc1
inactive: [1] 0.091 | [2] 0.0921 | [3] 0.103 | [4] 0.117

Cc1ccc(NC(=O)c2ccc(OC3CSC3)cc2)cc1
inactive: [1] -0.0477 | [2] -0.0107 | [3] 0.0585 | [4] 0.076

CCOc1cc(C(=O)Nc2ccc([N+](=O)[O-])cc2)cc(OCC)c1OCC
inactive: [1] 0.054 | [2] 0.0461 | [3] 0.0696 | [4] -0.156

COCc1cc(C)nc(SCC(=O)NC(C)(C)C)c1C#N
inactive: [1] 0.122 | [2] 0.0633 | [3] 0.0645 | [4] -0.0386

O=C1N(c2ccccc2)c2ccccc2C1(Cc1ccncc1)Cc1ccncc1
active: [19] -0.0773
inactive: [17] 0.0704 | [18] 0.0498 | [20] 0.0762

NC(=O)NCC(N)C(=O)O (stereo not given)
inactive: [1] -0.0311 | [2] 0.00393 | [3] 0.0385 | [4] 0.0656

O=C(O)/C=C(/CC(=O)O)C(=O)O
inactive: [1] 0.0822 | [2] 0.00778 | [3] 0.03 | [4] 0.0214

O=C1C=C(O)c2ccccc2C1=O
inactive: [1] 0.0525 | [2] -0.00535 | [3] 0.0828 | [4] 0.181

CCCCCCCCCCCCCCCCCC(=O)OC(CC(=O)O)C[N+](C)(C)C (stereo not given)
inactive: [1] 0.12 | [2] -0.0279 | [17] 0.206 | [18] 0.0207 | [3] 0.187 | [4] 0.0146 | [19] 0.154 | [20] 0.133

CCCCCCCCCCCCCCCC(=O)OC(CC(=O)[O-])C[N+](C)(C)C (stereo not given)
inactive: [17] 0.153 | [18] 0.133 | [19] 0.18 | [20] 0.0929

CCCCCCCCCCCCCCCC(=O)O[C@H](CC(=O)[O-])C[N+](C)(C)C
inactive: [21] 0.0342 | [22] 0.0241 | [1] 0.194 | [2] 0.0339 | [3] 0.0599 | [4] -0.023
active: [23] -0.454 | [24] -0.672

NC(=Nc1nc2ccccc2o1)NC(=O)c1sc2ccccc2c1Cl
inactive: [1] 0.078 | [2] 0.000721 | [3] 0.0829 | [4] -0.0453

O=C1c2ccccc2-c2n[nH]c3cccc1c23
active: [23] -0.11
inactive: [21] 0.132 | [22] 0.0656 | [1] 0.181 | [2] -0.0312 | [3] -0.0168 | [4] 0.228 | [24] 0.104

COC1=C(OC)C(=O)c2ccccc2C1=O
inactive: [17] 0.153 | [18] 0.0608 | [19] 0.12 | [20] 0.0758

CCC(C)CCCCC(=O)NC(CCNCS(=O)(=O)O)C(=O)NC(C(=O)NC(CCNCS(=O)(=O)O)C(=O)NC1CCNC(=O)C(C(C)O)NC(=O)C(CCNCS(=O)(=O)O)NC(=O)C(CCNCS(=O)(=O)O)NC(=O)C(CC(C)C)NC(=O)C(CC(C)C)NC(=O)C(CCNCS(=O)(=O)O)NC1=O)C(C)O (stereo not given)
inactive: [1] 0.117 | [2] 0.0486 | [3] 0.103 | [4] -0.0146
